Records with an inconclusive call do not appear. Activity calls are given as the source filed them. Unless noted, the call rests on the fitted dose curve; in most records, active means well fitted curve in the direction sought with a large enough effect in the repeat runs; inconclusive means weak or mixed curves; inactive means no such curve, though single readings can be large; an effect the other way counts as inactive or inconclusive.
Tests used:
[1] = A CellTox Green Cytotoxicity Assay to monitor cytotoxicity in HepG2 cells - 8 hour (AID 1224890); further: nearly all actives have a fitted effect of over 45% in size
Outline: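 Nonlytic assay: viable cells exclude the dye, so fluorescence scales with cell death. HepG2 at 600 cells/well, compounds added after 5 h, signal read across 40 h.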

[2] = qHTS assay to identify small molecule antagonists of the estrogen receptor alpha (ER-alpha) signaling pathway using the BG1 cell line in the presence of 0.1 nM 17-beta-estradiol - cell viability counter screen (AID 1259241); further: nearly all actives have a fitted effect of over 40% in size
Outline: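 Cytotoxicity counter-screen: live-cell protease activity measured by fluorescence (30 min reagent step) in the same wells. Cells were VM7Luc4E2 with endogenous ER-alpha and ERE-driven luciferase, treated 22 hr at 37C alongside 0.1 nM 17beta-estradiol final.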

[3] = qHTS assay to identify small molecule antagonists of the androgen receptor (AR) signaling pathway using the MDA cell line in the presence of 0.5 nM R1881 - cell viability counter screen (AID 1259242); further: nearly all actives have a fitted effect of over 45% in size
Outline: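 R1881 at 0.5 nM final stimulated MDA-kb2 cells during 16 hr compound treatment at 37C. Cytotoxicity read: CellTiter-Fluor fluorescence after 30 min.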

[4] = biological target: Estrogen receptor (Homo sapiens) (UniProt P03372); assay: qHTS assay to identify small molecule antagonists of the estrogen receptor alpha (ER-alpha) signaling pathway using the BG1 cell line in the presence of 0.1 nM 17-beta-estradiol (AID 1259244); further: nearly all actives have a fitted effect of over 50% in size
Sequence of Estrogen receptor (Homo sapiens) (P03372 whole entry, looked up): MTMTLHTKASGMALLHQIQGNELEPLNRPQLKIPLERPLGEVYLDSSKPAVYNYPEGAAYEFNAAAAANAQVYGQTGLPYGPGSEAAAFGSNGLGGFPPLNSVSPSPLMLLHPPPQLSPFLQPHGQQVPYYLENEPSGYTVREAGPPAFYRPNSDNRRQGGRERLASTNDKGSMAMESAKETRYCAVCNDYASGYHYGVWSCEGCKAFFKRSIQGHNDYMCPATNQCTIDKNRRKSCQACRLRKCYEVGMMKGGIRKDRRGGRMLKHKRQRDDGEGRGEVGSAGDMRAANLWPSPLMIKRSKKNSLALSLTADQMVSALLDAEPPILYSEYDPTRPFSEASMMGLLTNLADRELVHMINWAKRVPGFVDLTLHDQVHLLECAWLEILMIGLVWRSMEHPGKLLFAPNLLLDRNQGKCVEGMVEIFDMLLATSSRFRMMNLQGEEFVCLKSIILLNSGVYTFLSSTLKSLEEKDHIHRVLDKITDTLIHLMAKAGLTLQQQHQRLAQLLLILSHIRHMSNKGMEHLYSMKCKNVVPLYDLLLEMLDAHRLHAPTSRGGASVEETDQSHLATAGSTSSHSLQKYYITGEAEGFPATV
Outline: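 VM7Luc4E2; 4xERE-luciferase; 0.1 nM E2 final; 22 h co-incubation, 37C; ONE-Glo luminescence after 30 min at room temperature.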

[5] = qHTS assay to identify small molecule HDAC inhibitors - cell viability counter screen (AID 1259365); further: series mostly up to about 92 µM; nearly all actives have a fitted effect of over 50% in size
Outline: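 CellTiter-Glo luminescence (30 min, room temperature) reported viability after a 2 h compound exposure at 37 C. Cells: wild-type HCT-116, 1,500 per well, seeded the night before.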

[6] = qHTS assay to identify small molecule agonists of the sonic hedgehog signaling (Shh) pathway - cell viability counter screen (AID 1259366); further: nearly all actives have a fitted effect of over 50% in size
Outline: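 Cytotoxicity counter screen: CellTiter-Fluor reagent added after 23 h compound exposure, then 1 h at 37C and fluorescence read. Cells were 3T3 Gli1-Luc, seeded 2,000 per well and dosed 4 h post-plating.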

[7] = qHTS assay to identify small molecule antagonists of the sonic hedgehog signaling (Shh) pathway - cell viability counter screen (AID 1259367); further: nearly all actives have a fitted effect of over 55% in size
Outline: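 Seed 3T3 Gli1-Luc cells at 2,000 per well; incubate 4 hr; add compound in DMSO, then conditioned medium; incubate at 37C with 5% CO2; add CellTiter-Fluor after 23 hr; read fluorescence 1 hr later.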

[8] = qHTS assay to identify small molecule agonists of the sonic hedgehog signaling (Shh) pathway (AID 1259368; calls by dose curve;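 further: NIH/3T3-derived 3T3Gli1-Luc cells carrying a stable Gli1-driven firefly luciferase reporter; series mostly up to about 92 µM; nearly all actives have a fitted effect of over 15% in size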)
Outline: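 Mouse fibroblast (NIH/3T3) reporter cells with stably integrated Gli1-Luc were treated 24 hr with compound; firefly luciferase luminescence served as the read-out.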

[9] = qHTS assay to identify small molecule antagonists of the sonic hedgehog signaling (Shh) pathway (AID 1259369; calls by dose curve; further: nearly all actives have a fitted effect of over 45% in size)
Outline: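 Conditioned medium drives Shh signalling in 3T3Gli1-Luc cells; compounds in DMSO co-applied, 24hr at 37 C, then luciferase luminescence.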

[10] = qHTS assay to identify small molecule agonists of the androgen receptor (AR) signaling pathway in the presence of an antagonist - cell viability counter screen (AID 1259379);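 further: MDA-kb2 human breast cancer cells carrying an MMTV luciferase reporter; series mostly up to about 92 µM; nearly all actives have a fitted effect of over 25% in size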
Outline: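 A CellTiter-Fluor read-out measured viability of MDA-kb2 reporter cells (MMTV promoter with AR and GR response elements). Treatment: nilutamide 3.0uM final with compounds at 15 concentrations, 16 hr, 37C, 0% CO2.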

[11] = qHTS assay to identify small molecule antagonists of the estrogen receptor beta (ER-beta) signaling pathway - cell viability counter screen (AID 1259382); further: nearly all actives have a fitted effect of over 55% in size; further: potency means the concentration at half of the fitted maximal effect
Outline: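 Agonist-stimulated (1nM E2) ER-beta-UAS-bla HEK293T cells are incubated with library compounds for 16 hr at 37C. Cell viability is then assessed in the reporter-assay wells by adding CellTiter-Glo and reading luminescence after 30 min.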

[12] = qHTS assay to identify small molecule agonists or antagonists of the thyroid stimulating hormone receptor (TSHR) signaling pathway - wild type cell line counter screen (AID 1259384; calls by dose curve)
Outline: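 Wild-type Hek293 cells, 800/well, 18 h at 37C, then compound with Ro20-1724 for 30 min RT. cAMP by HTRF (cAMP-d2/anti-cAMP cryptate), 1 h RT, fluorescence read. 15 concentrations, triplicates.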

[13] = qHTS assay to identify small molecule phospholipidosis (PLD) inducers (AID 1259344; active means well fitted curve in the direction sought with a large enough effect; an effect the other way counts as inactive or inconclusive)
Outline: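 Quantitative HTS in HepG2: compound plus LipidTOX Red dye for 24 h, paraformaldehyde fixation with Hoechst 33342, widefield high-content imaging; amiodarone as positive and DMSO as negative control.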

[14] = qHTS assay to identify small molecule HDAC inhibitors (AID 1259364);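 further: wild-type HCT-116 cells with endogenous class I/II HDAC activity; top concentration of the series differs between compounds; nearly all actives have a fitted effect of over 45% in size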
Outline: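 Relative class I and II HDAC activity is taken from the luminogenic signal in HCT-116 cells, with compound exposure 2 hr and reagent development 30 min at room temperature.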

[15] = qHTS assay to identify small molecule agonists of the estrogen receptor beta (ER-beta) signaling pathway - cell viability counter screen (AID 1259380); further: nearly all actives have a fitted effect of over 30% in size
Outline: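 Cells used were ER-beta-UAS-bla HEK293T in medium with 2% charcoal-stripped FBS. They were treated for 16 hr at 37C. Viability came from CellTiter-Glo luminescence.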

[16] = biological target: Estrogen receptor beta (Homo sapiens) (UniProt Q92731); assay: qHTS assay to identify small molecule agonists of the estrogen receptor beta (ER-beta) signaling pathway (AID 1259377; active means well fitted activation curve with a large enough effect in the signal ratio in the repeat runs, not every such curve was filed as active; the % refers to the signal ratio)
Sequence of Estrogen receptor beta (Homo sapiens) (Q92731 whole entry, looked up): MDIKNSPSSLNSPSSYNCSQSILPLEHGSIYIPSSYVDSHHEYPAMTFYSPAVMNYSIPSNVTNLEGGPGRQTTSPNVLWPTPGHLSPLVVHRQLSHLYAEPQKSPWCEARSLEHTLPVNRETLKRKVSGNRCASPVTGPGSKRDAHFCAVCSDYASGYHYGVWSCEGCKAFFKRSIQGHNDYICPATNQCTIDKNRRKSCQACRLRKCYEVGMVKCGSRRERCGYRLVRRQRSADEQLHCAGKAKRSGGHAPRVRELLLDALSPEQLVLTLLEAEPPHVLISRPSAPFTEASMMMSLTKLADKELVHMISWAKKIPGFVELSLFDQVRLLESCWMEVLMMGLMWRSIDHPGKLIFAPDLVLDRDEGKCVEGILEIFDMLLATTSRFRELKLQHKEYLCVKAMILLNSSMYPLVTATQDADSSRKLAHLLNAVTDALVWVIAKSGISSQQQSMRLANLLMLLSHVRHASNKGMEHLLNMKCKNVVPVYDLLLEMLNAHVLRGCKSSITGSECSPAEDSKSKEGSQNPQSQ
Outline: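 Ratiometric beta-lactamase FRET read-out came after 2 h substrate loading at room temperature. It followed 16 h compound treatment at 37C of GripTite HEK293T cells carrying a UAS-bla reporter, plated in 2% charcoal-stripped FBS medium.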

[17] = biological target: Estrogen receptor beta (Homo sapiens) (UniProt Q92731); assay: qHTS assay to identify small molecule antagonists of the estrogen receptor beta (ER-beta) signaling pathway (AID 1259378; active means well fitted inhibition curve with a large enough effect in the signal ratio in the repeat runs, not every such curve was filed as active; the % refers to the signal ratio)
Outline: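 ER-beta-UAS-bla HEK293T cells in 2% charcoal-stripped FBS medium treated with compound plus 1nM final 17-beta-estradiol for 16 hr at 37C. Beta-lactamase reporter read by FRET substrate fluorescence after 2 hours at room temperature.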

[18] = biological target: Estrogen receptor (Homo sapiens) (UniProt P03372); assay: qHTS assay to identify small molecule agonists of the estrogen receptor alpha (ER-alpha) signaling pathway in the presence of an antagonist (AID 1259383; calls by dose curve; further: top concentration of the series differs between compounds; nearly all actives have a fitted effect of over 15% in size)
Outline: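 Using VM7Luc4E2 cells seeded 24hr before treatment, antagonist ICI-182,780 (10.0nM final) was added, followed by compounds at 15 concentrations. Plates incubated 22hr; ONE-Glo luminescence quantified reporter activity.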

Measured: Potency

CCCC(C)C(=O)O (stereo unspecified)
active: [11] 37 µM
not listed: [13] | [14] | [15] | [16] | [17] | [18]
inactive: all other assays above

C=CCSCC1Nc2cc(Cl)c(S(N)(=O)=O)cc2S(=O)(=O)N1 (stereo unspecified)
not listed: [4] | [16] | [17] | [18]
inactive: all other assays above

COCc1ccc(COC)cc1
not listed: [6] | [12] | [13]
inactive: all other assays above

CC(=O)O[C@H](CC(=O)[O-])C[N+](C)(C)C
inactive: [1] | [2] | [3] | [4] | [5] | [7] | [8] | [10] | [15] | [11]

CNC(=O)c1c(I)c(NC(=O)CCCCC(=O)Nc2c(I)c(C(=O)O)c(I)c(C(=O)NC)c2I)c(I)c(C(=O)O)c1I
not listed: [12] | [13] | [14]
inactive: all other assays above

NC(=O)c1c(Cl)cccc1Cl
not listed: [9] | [13] | [16] | [17]
inactive: all other assays above

CCCCCCC(=O)OCC
not listed: [9] | [13] | [15] | [16]
inactive: all other assays above

CC1=CC(C)C(C=O)C(C)C1 (stereo unspecified)
not listed: [6] | [12] | [13] | [16] | [17]
inactive: all other assays above

COc1cc(C)cc(O)c1
not listed: [4] | [12] | [13] | [18]
inactive: all other assays above

O=C(O)/C=C/c1ccc(Cn2ccnc2)cc1
not listed: [4] | [6] | [12] | [18]
inactive: all other assays above

C=C(C)[C@H]1CC=C(C)CC1
inactive: [1] | [2] | [3] | [4] | [5] | [8] | [10] | [15] | [11] | [18]

O=C(O)Cc1cc(I)c(Oc2cc(I)c(O)c(I)c2)c(I)c1
not listed: [9] | [11] | [12] | [13] | [15] | [17]
inactive: all other assays above

CC(C)=CC(=O)O
not listed: [13] | [14] | [16] | [17] | [18]
inactive: all other assays above

CO
not listed: [4] | [14] | [16] | [17] | [18]
inactive: all other assays above

C=C(C)[C@@H]1CCC2=CC(=O)C[C@@H](C)[C@]2(C)C1
not listed: [6] | [9] | [13] | [16]
inactive: all other assays above

Nc1ncnc2c1ncn2Cc1c(F)cccc1Cl
not listed: [9] | [13] | [14] | [16] | [17]
inactive: all other assays above

C=C(C)C(=O)NCCC[N+](C)(C)C
not listed: [6] | [13] | [16] | [17]
inactive: all other assays above

CC/C=C\CCCCO
not listed: [9] | [12] | [13] | [14] | [16] | [17]
inactive: all other assays above

CCCCCCCCCCC1CO1 (stereo unspecified)
not listed: [4] | [13] | [16] | [17] | [18]
inactive: all other assays above

N#CC1(O)CCCCC1
not listed: [4] | [6] | [7] | [9] | [13] | [18]
inactive: all other assays above

C1C2OC2C2C1C1CC2C2OC12 (stereo unspecified)
not listed: [4] | [12] | [13] | [16] | [17] | [18]
inactive: all other assays above

C1=C\CC/C=C\CC/C=C\CC/1
not listed: [4] | [12] | [13] | [17] | [18]
inactive: all other assays above

CC(CCO)CCCC(C)(C)O (stereo unspecified)
not listed: [4] | [9] | [12] | [13] | [14] | [18]
inactive: all other assays above

N#CCc1ccccc1[N+](=O)[O-]
not listed: [4] | [13] | [14] | [18]
inactive: all other assays above

CCCCCCCCCCCCCCC
not listed: [4] | [13] | [15] | [18]
inactive: all other assays above

— PubChem BioAssay (Tox21)
